Assay [1] in a line: ATG_DR4_LXR_CIS: Attagene CIS-FACTORIAL HepG2 Assay for human Liver X Receptor (LXR), DR4 submotif (AID 2282929). To be noted: HepG2 Attagene DR4 cis-reporter, mRNA transcription; actives raise or lower the signal. The gist of the method: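 DR4 cis-reporter in HepG2, 24 h exposure. Detection: RT-PCR, 6-FAM labelling, CE fragment analysis. Endpoint fitted bidirectionally, DMSO = baseline.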

For assay [2], the target named is Aryl hydrocarbon receptor (Homo sapiens) (UniProt P35869). In words: ATG_Ahr_CIS: Attagene CIS-FACTORIAL HepG2 Assay for human Aryl Hydrocarbon Receptor (Ahr) (AID 2282930). To be noted: HepG2 AhR cis-factorial reporter transcription; actives raise or lower the signal. The method in brief: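 HepG2 cells transiently transfected with cis-element-driven multiplexed reporter transcription units; endogenous transcription factor activity measured as reporter mRNA 24 h after dosing. RT-PCR, 6-FAM labelling, HpaI digestion, capillary electrophoresis; bidirectional fitting versus DMSO baseline.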

Assay [3] is described as follows: ATG_AP_1_CIS: Attagene CIS-FACTORIAL HepG2 Assay for human Activator Protein 1 (AP-1) (AID 2282931). To be noted: HepG2 Attagene cis-factorial AP-1 reporter mRNA; actives raise or lower the signal. The method in brief: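 Cis-regulated reporter units transiently expressed in HepG2 report endogenous transcription-factor activity. Signal: reporter mRNA at 24 h, via RT-PCR and fluorescent capillary electrophoresis. Endpoint derived by bidirectional fitting, DMSO as negative control.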

A short description of assay [4]: ATG_AP_2_CIS: Attagene CIS-FACTORIAL HepG2 Assay for human Activator Protein 2 (AP-2) (AID 2282932). The note with it: HepG2 AP-2 cis-reporter, Attagene transcription factor profiling; actives raise or lower the signal. The gist of the method:
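Cells (HepG2) transfected with promoter-driven reporter constructs, treated 24 h. Total RNA reverse-transcribed, reporter cDNA PCR-amplified, FAM-labelled by primer extension, digested, resolved by capillary electrophoresis. Activity fitted both directions versus DMSO.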

Assay [5] in a line: ATG_BRE_CIS: Attagene CIS-FACTORIAL HepG2 Assay for human Bone Morphogenetic Protein (BMP) Response Element (BRE) (AID 2282933). To be noted: HepG2 BMP response element reporter, Attagene transcription factor profiling; actives raise or lower the signal. The gist of the method:
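A HepG2 multiplex reporter system measured inducible reporter mRNA 24 h post-dosing. Detection: RT-PCR, 6-FAM primer extension, HpaI digestion, capillary electrophoresis. Activity fitted bidirectionally relative to DMSO.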

Assay [6] has as its target Retinoic acid receptor alpha (Homo sapiens) (UniProt P10276). In words: ATG_DR5_RAR_CIS: Attagene CIS-FACTORIAL HepG2 Assay for human Retinoic Acid Receptor Alpha (RARE), DR5 submotif (AID 2282934). The note with it: HepG2 Attagene cis-factorial RARE DR5 reporter, mRNA; actives raise or lower the signal. The method in brief: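 HepG2 cells transiently transfected with multiplexed reporter units under cis (DR5 RARE) promoters, so endogenous transcription factor activity is measured. After 24 h compound exposure, reporter mRNA is quantified by RT-PCR with fluorescent labelling and capillary electrophoresis; bidirectional fitting versus DMSO.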

Assay [7] addresses Transcription factor E2F1 (Homo sapiens) (UniProt Q01094). Briefly: ATG_E2F_CIS: Attagene CIS-FACTORIAL HepG2 Assay for human E2F Transcription Factor 1 (AID 2282935). The note with it: HepG2 Attagene cis-reporter, E2F reporter RNA transcripts; actives raise or lower the signal. The method in brief:
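First, HepG2 cells were transfected with reporter transcription units. Next, they were dosed for 24 h. Then RNA was isolated, converted to cDNA, PCR-amplified, FAM-labeled, HpaI-digested and analyzed by capillary electrophoresis.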

Assay [8] can be described thus: ATG_E_Box_CIS: Attagene CIS-FACTORIAL HepG2 Assay for human Enhancer Box (E-box) (AID 2282936). To be noted: HepG2 E-box cis-reporter transcription, actives raise or lower the signal. The gist of the method:
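Endogenous transcription factor activity was sensed in human HepG2 liver cells through transfected cis-promoter reporter units. After 24 h of dosing, total RNA was reverse-transcribed and reporter cDNA resolved by capillary electrophoresis.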

The nature of assay [9]: ATG_M_61_CIS: Attagene CIS-FACTORIAL HepG2 Assay for M61 Transcription Factor (Internal Marker) (AID 2282937). The note with it: HepG2 Attagene CIS-FACTORIAL M61 internal marker reporter; actives raise or lower the signal. The method in brief:
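Background-control endpoint: HepG2 cells with cis-regulated reporter constructs, 24 h exposure, reporter mRNA detected via fluorescent primer extension and capillary electrophoresis; values from bidirectional fitting with DMSO baseline.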

Assay [10] in a line: ATG_M_19_CIS: Attagene CIS-FACTORIAL HepG2 Assay for M19 Transcription Factor (Internal Marker) (AID 2282939). To be noted: HepG2 Attagene CIS-FACTORIAL M19 internal marker reporter; actives raise or lower the signal. The gist of the method: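 Chemical-treated HepG2 (24 h) with MRTU constructs; reporter transcripts detected by fluorescent RT-PCR fragment analysis on capillary electrophoresis. Internal background marker, DMSO as baseline.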

A short description of assay [11]: ATG_Ets_CIS: Attagene CIS-FACTORIAL HepG2 Assay for human Erythroblast Transformation Specific (ETS) (AID 2282941). To be noted: HepG2 ETS cis-reporter transcription, actives raise or lower the signal. The method in brief:
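RT-PCR/capillary electrophoresis fluorescence read-out of reporter mRNA; HepG2 transient multi-reporter transfection; 24 h compound exposure; gain or loss of signal fitted bidirectionally relative to DMSO.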

Assay [12] is described as follows: ATG_FoxO_CIS: Attagene CIS-FACTORIAL HepG2 Assay for human Forkhead box O (FoxO) (AID 2282943). To be noted: HepG2 Attagene cis-reporter, FoxO element, mRNA; actives raise or lower the signal. The method in brief:
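HepG2 cells transiently transfected with cis-promoter-driven multiple reporter transcription units; 24 h after chemical dosing, reporter mRNA quantified by RT-PCR, fluorescent primer extension, HpaI digestion and capillary electrophoresis. Bidirectional fitting versus DMSO baseline.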

Assay [13] is described as follows: ATG_GATA_CIS: Attagene CIS-FACTORIAL HepG2 Assay for human GATA Binding Protein (AID 2282944). To be noted: HepG2 GATA cis-element reporter, Attagene multiplex mRNA; actives raise or lower the signal. The gist of the method: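 Transfected cis-reporter HepG2 cells were treated with chemicals for 24 hours. Total RNA was then converted to cDNA, amplified with reporter-specific primers and analysed by fluorescent capillary electrophoresis, using DMSO-treated wells as baseline.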

The nature of assay [14]: ATG_GLI_CIS: Attagene CIS-FACTORIAL HepG2 Assay for human Zinc Finger Protein GLI1 (AID 2282945). To be noted: HepG2, Attagene cis-factorial reporter mRNA, GLI element; actives raise or lower the signal. The method in brief:
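HepG2 cells transiently transfected with cis-promoter multiplexed reporter units report endogenous transcription factor activity. After 24 h chemical exposure, reporter mRNA was quantified by RT-PCR, 6-FAM labelling, HpaI digestion and capillary electrophoresis, with bidirectional fitting against DMSO.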

For assay [15], the target named is Bile acid receptor (Homo sapiens) (UniProt Q96RI1). In words: ATG_IR1_CIS: Attagene CIS-FACTORIAL HepG2 Assay for human Nuclear Receptor Subfamily 1 Group H Member 4 (NR1H4), IR1 submotif (AID 2282946). To be noted: IR1 reporter transcription, actives raise or lower the signal. The gist of the method: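 Readout: reporter transcript levels by RT-PCR with fluorescent capillary electrophoresis, from HepG2 cells transiently transfected with multiplexed cis-regulated reporters and dosed 24 h. Gain- or loss-of-signal fitted versus DMSO negative control.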

Assay [16] is described as follows: ATG_GRE_CIS: Attagene CIS-FACTORIAL HepG2 Assay for human Glucocorticoid Response Elements (GRE) (AID 2282947). The note with it: HepG2 GRE cis-reporter, Attagene multiplex mRNA; actives raise or lower the signal. The gist of the method: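 Cells (HepG2) bearing transfected cis-promoter reporter transcription units were treated with chemical for 24 hours. Reporter mRNA was measured via RT-PCR with capillary electrophoresis, and activity was fitted in both directions relative to DMSO.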

Assay [17] can be described thus: ATG_ISRE_CIS: Attagene CIS-FACTORIAL HepG2 Assay for human Interferon Regulatory Factor 1 (IRF1) binding to an Interferon-Stimulated Response Element (ISRE) (AID 2282948). To be noted: HepG2 ISRE cis-reporter (Attagene), mRNA transcription readout; actives raise or lower the signal. The gist of the method: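 Read-out: fluorescent RT-PCR products resolved by capillary electrophoresis, reporting endogenous transcription factor activity via ISRE-driven reporter mRNA in transfected HepG2 cells dosed for 24 h; gain or loss fitted relative to DMSO.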

The nature of assay [18]: ATG_EGR_CIS: Attagene CIS-FACTORIAL HepG2 Assay for human Early Growth Response 1 (EGR1) (AID 2282938). To be noted: HepG2 Attagene CIS-FACTORIAL EGR reporter mRNA; actives raise or lower the signal. The method in brief: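 Endpoint derived by bidirectional fitting versus DMSO vehicle. Method: cis-promoter reporter units transfected into HepG2, 24 h dosing, RNA isolation, RT-PCR with 6-FAM primer extension and HpaI digestion, then capillary electrophoresis fluorescence detection.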

The nature of assay [19]: ATG_ERE_CIS: Attagene CIS-FACTORIAL HepG2 Assay for Estrogen Response Element (ERE) (AID 2282940). To be noted: HepG2 ERE cis-reporter, Attagene RNA transcript; actives raise or lower the signal. The method in brief: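 Human liver cells (HepG2) bearing transiently transfected, promoter-regulated reporter units were exposed 24 h. Reporter mRNA induction was detected by capillary electrophoresis of labelled RT-PCR products and fitted bidirectionally to DMSO.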

Assay [20] has as its target Hepatocyte nuclear factor 3-beta (Homo sapiens) (UniProt Q9Y261). In words: ATG_FoxA2_CIS: Attagene CIS-FACTORIAL HepG2 Assay for human Forkhead box A2 (FOXA2) (AID 2282942). To be noted: HepG2 cis-reporter transcription factor activity, 24 h; actives raise or lower the signal. The gist of the method: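 Measured: reporter mRNA induction or loss in HepG2 transiently carrying multiple cis-regulated reporter units, 24 h after dosing. Quantified by RT-PCR plus capillary electrophoresis, normalised to DMSO.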

This passage reports outcome and AC50 results from PubChem BioAssay (EPA / NIEHS).

Molecules are shown by their SMILES. Calls of active or inactive are those of the source. Rule for the calls: active = hit-call score of the fitted dose curve at least 0.9, where 1 is the maximum; inactive = score below 0.9.

Chain of Transcription factor E2F1 (Homo sapiens) (Q01094 whole entry, looked up): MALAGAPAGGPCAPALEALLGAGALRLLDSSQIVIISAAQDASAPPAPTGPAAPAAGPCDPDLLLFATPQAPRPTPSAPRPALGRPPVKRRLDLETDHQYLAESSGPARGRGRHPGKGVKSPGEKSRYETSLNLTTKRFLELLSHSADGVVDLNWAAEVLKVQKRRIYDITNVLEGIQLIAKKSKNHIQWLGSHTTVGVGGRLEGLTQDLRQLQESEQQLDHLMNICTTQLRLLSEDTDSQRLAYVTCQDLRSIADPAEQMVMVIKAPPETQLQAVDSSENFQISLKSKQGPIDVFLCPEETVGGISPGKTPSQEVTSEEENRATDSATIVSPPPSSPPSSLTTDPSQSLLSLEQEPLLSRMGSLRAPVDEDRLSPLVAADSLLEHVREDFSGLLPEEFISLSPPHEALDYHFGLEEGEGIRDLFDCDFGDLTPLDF
Chain of Hepatocyte nuclear factor 3-beta (Homo sapiens) (Q9Y261 whole entry, looked up): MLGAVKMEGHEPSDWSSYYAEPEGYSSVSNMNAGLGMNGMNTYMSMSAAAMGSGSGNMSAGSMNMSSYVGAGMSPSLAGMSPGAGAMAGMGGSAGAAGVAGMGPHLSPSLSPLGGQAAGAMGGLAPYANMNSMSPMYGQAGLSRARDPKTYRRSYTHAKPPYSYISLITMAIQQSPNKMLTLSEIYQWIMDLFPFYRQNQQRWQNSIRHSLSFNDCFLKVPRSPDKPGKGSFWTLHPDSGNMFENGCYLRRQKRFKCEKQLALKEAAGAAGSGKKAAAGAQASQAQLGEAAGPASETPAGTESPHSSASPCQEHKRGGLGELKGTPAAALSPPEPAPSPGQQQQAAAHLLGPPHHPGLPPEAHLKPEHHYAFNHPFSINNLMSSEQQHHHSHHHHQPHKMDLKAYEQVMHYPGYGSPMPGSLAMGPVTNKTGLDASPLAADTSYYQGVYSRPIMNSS
Chain of Aryl hydrocarbon receptor (Homo sapiens) (P35869 whole entry, looked up): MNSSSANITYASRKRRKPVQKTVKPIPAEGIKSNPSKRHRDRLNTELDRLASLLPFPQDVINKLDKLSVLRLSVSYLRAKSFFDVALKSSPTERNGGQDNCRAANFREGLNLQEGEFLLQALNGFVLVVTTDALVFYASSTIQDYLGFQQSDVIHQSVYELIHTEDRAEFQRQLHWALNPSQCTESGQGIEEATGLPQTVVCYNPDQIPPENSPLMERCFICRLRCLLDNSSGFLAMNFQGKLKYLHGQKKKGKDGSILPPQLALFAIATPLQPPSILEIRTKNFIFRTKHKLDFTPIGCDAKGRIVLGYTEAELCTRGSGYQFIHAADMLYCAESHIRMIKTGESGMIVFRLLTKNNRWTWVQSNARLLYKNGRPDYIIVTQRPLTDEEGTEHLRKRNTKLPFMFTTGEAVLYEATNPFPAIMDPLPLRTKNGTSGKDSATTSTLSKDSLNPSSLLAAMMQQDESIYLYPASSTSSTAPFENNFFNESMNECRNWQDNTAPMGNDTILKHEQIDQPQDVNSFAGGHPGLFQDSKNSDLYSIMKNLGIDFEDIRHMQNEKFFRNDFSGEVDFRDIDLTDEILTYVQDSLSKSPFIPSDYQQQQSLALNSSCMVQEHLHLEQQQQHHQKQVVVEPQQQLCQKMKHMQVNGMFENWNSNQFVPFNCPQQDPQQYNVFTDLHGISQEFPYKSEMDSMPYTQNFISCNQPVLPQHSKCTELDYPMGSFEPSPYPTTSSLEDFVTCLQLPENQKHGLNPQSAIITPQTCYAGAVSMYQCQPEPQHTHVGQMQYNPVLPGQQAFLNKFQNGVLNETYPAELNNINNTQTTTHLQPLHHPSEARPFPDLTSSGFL
Chain of Bile acid receptor (Homo sapiens) (Q96RI1 whole entry, looked up): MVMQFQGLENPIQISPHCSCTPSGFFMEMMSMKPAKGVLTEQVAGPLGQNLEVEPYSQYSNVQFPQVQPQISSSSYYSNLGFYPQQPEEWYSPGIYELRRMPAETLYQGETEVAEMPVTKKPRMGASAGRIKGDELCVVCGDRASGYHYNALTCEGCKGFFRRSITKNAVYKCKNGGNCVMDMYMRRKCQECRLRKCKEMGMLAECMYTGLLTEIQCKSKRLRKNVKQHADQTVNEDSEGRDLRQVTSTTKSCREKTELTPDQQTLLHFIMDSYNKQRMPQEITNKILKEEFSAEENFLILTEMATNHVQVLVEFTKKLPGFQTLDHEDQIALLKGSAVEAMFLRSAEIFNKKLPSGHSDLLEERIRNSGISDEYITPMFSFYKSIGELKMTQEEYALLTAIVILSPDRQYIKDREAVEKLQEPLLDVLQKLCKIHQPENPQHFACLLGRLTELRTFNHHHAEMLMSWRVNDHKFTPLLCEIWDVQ
Chain of Retinoic acid receptor alpha (Homo sapiens) (P10276 whole entry, looked up): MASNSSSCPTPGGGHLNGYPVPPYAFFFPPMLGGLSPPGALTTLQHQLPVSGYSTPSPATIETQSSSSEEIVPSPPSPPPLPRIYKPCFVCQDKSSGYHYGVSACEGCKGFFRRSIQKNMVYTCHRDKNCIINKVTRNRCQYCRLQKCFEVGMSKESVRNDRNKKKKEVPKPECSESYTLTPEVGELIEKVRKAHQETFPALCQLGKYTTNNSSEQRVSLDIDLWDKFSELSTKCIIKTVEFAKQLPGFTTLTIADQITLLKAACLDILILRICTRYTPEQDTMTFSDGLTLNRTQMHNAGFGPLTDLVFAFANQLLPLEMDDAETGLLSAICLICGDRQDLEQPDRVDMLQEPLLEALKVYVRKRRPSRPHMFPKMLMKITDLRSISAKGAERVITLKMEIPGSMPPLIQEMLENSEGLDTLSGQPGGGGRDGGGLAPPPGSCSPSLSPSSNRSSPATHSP

On to `CC(C)[C@H](C(=O)OC(C#N)c1cccc(Oc2ccccc2)c1)c1ccc(OC(F)F)cc1` (stereo partly specified), for which the call in assay [1], in assay [2], in [3], in [4], in assay [5] and in [6] was inactive. The result in assay [7], in assay [8], in assay [9], in [10], in [11] and in assay [12] was inactive. Further, the outcome in assay [13], in assay [14], in assay [15], in assay [16] and in assay [17] was inactive.
In the case of `ClCCN1CCOCC1`, the call in [1], in [2], in [3], in assay [4], in assay [5] and in assay [6] was inactive. Moreover, the molecule was classed as inactive in assay [7], in assay [8], in assay [18], in assay [10], in assay [19] and in assay [11]. Moreover, the molecule was called inactive in assay [20], in [12], in assay [13], in assay [14], in assay [15] and in assay [16]. In assay [17], the molecule was called inactive.
Take `CCOP(=O)(OCC)OC(=CCl)c1ccc(Cl)cc1Cl`: the result in assay [1], in assay [2], in assay [3], in assay [4], in assay [5] and in assay [6] was inactive. The molecule was classed as inactive in assay [7], in [8], in [18], in [10], in assay [11] and in assay [20]. In addition, the molecule was called inactive in [12], in [13], in [14], in assay [16] and in assay [17]. In addition, the AC50 in assay [19] is 11.1 µM (active).
Turning to `O=C(CBr)c1ccc(O)cc1`, the outcome in assay [1], in assay [2], in assay [3], in assay [4], in [5] and in assay [6] was inactive. The outcome in assay [7], in assay [8], in assay [18], in assay [10], in [11] and in assay [12] was inactive. For the same molecule, the call in assay [13], in assay [14], in assay [15], in assay [16] and in assay [17] was inactive.
On to `CNC(=O)N(C)c1nc2ccccc2s1`, for which the molecule was called inactive in assay [1], in assay [3], in assay [4], in assay [5], in assay [6] and in assay [7]. Besides, the result in [8], in [9], in [18], in [12], in assay [13] and in assay [14] was inactive. Moreover, the outcome in assay [15] and in assay [17] was inactive. For the same molecule, the values for the half-maximal activity concentration (AC50) in assay [2] and in assay [20] were 1.08 µM (active) and 26.8 µM (active), respectively.
`Cc1cccc(OP(=O)(Oc2cccc(C)c2)Oc2cccc(C)c2)c1`: the molecule was called inactive in assay [1], in assay [2], in assay [3], in assay [4], in assay [5] and in assay [6]. The molecule was classed as inactive in assay [7], in [8], in [9], in assay [10], in assay [11] and in assay [20]. Also, the molecule was called inactive in assay [12], in [13], in assay [14], in assay [15] and in assay [17].
As to `CS(=O)(=O)c1ccc(C(=O)C2C(=O)CCCC2=O)c(Cl)c1COCC(F)(F)F`, the call in assay [1], in assay [2], in assay [3], in [4], in assay [5] and in assay [6] was inactive. For the same molecule, the molecule was called inactive in assay [7], in [8], in assay [9], in assay [10], in assay [11] and in assay [20]. For the same molecule, the result in [12], in assay [13], in assay [14], in assay [16] and in assay [17] was inactive.
